Only some compounds are listed: those with a hit (about 4.6% of all), similar ones and a draw of the others.
D1 PAM: enhances dopamine response at the human D1 receptor; actives 0.036% (n = 360,000); potentiation, % at 10 µM; HEK293 TREx D1 cells, calcium flux, dopamine EC20 potentiation; in the data active means potentiation above about 30%; further: 0% is about no effect
Target sequence (P21728 whole entry, looked up): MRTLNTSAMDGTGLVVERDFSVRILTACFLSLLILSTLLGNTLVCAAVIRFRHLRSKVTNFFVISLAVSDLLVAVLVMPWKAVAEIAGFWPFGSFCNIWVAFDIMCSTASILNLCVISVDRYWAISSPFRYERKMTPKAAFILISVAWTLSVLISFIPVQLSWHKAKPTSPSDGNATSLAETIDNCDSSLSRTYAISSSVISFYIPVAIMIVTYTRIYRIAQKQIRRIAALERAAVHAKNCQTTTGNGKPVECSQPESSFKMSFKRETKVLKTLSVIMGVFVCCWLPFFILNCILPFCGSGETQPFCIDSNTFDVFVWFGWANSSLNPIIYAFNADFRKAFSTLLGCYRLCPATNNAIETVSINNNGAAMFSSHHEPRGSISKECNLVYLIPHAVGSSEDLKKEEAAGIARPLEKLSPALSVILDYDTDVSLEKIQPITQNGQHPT
D1 ag: human D1 receptor agonism. P21728. HEK293 T-REx D1 cells, calcium flux, agonist mode. activation, % at 2 µM. actives 1% (n = 360,000). AID 504660; further: 0% is about no effect
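Tetracycline-induced HEK293 TREx D1 cells, force-coupled to calcium signalling, were dye-loaded with a no-wash calcium kit. Compound was pin-added after a 10 s baseline. Fluorescence was read kinetically at 1 cycle/s for 180 s, with calcium rises flagged as agonism.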
TRHR agonist: activates the human TRH receptor | P34981 | activation, % at 2 µM | TRHR cells, calcium flux fluo-8, FDSS agonist mode | actives 0.18% (n = 360,000) | AID 493084; further: 0% is about no effect
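Steps: seed TRHR cells overnight; add fluo-8 no-wash Ca dye, RT 30 min–1.5 h; record 10 s baseline; pin-transfer compounds; monitor fluorescence 1 cycle/s for the agonist window. Calcium increases flag candidate agonists.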
TRHR PAM: allosteric enhancers of human TRH receptor | P34981 | TRHR cells, fluo-8 calcium fluorescence, EC20 TRH enhancement | enhancement, % at 2 µM | actives 0.66% (n = 360,000); in the data active means enhancement above about 30%; further: 0% is about no effect
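Enhancer read-out: after compound pinning and an initial kinetic agonist-mode read, an EC20 of TRH (10 nM final) was injected and fluo-8 calcium signal (Ex 480/Em 530) followed at 1 s/cycle for 100 cycles in TRHR-expressing cells.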
D1 antag: antagonists of human D1 dopamine receptor | activity change, negative = inhibition, % at 10 µM | AID 504652 | HEK293 TREx D1 cells, calcium flux, dopamine EC80; hits give low values | P21728 | actives 3.2% (n = 360,000); in the data active means activity change below about -30%; further: on the % scale 0 is the no-effect control and ±100 the full control effect
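Tetracycline-induced HEK293 Trex D1 cells, force-coupled to calcium, dye-loaded; compounds added and read 180 s, then EC80 dopamine added and calcium flux tracked kinetically another 180 s.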
* marks the source's active call; other numbers are inactive results; ! = not confirmed by another sample. Unless noted, no stated cut-off is given here; in the data, active means activation above about 30%; inactive means the rest.

SMILES | D1 PAM | D1 ag | TRHR agonist | TRHR PAM | D1 antag
CCOc1ccccc1CNS(=O)(=O)c1ccc2c(c1)CCCN2C(C)=O | -5 | 9 | 0 | -5 | -50*
O=C(Cn1cnc2ccccc2c1=O)c1ccccc1 | 1 | 1 | 1 | -4 | -7
Cc1ccc(CN2C3CCCC2CC(NC(=O)c2ccc(C)cc2)C3)cc1 (stereo not given) | -7 | 1 | -1 | 1 | -68*
O=C(c1cccc(N2C(=O)c3ccccc3C2=O)c1)N1CCCCCC1 | -2 | 1 | -1 | -1 | -1
COc1cccc(N2CCN(c3ncnc4c3[nH]c3ccc(F)cc34)CC2C)c1 (stereo not given) | -8 | 11 | 0 | 6 | -35*
Cc1cccc(NC(=O)Cn2c(=O)c3cccn3c3ccccc32)c1C | -6 | 4 | 0 | -6 | -25
Cn1c(=O)n(Cc2ccc(Cl)cc2)c2ccccc21 | -5 | -3 | 0 | -7 | -33*
CCC(Sc1nncn2c1cc1occc12)C(=O)Nc1ccc(C)c(Cl)c1 (stereo not given) | 5 | 1 | 1 | -5 | 11
O=C(CSc1nccn1Cc1ccco1)Nc1cccc(F)c1 | 1 | 31*! | -1 | 1 | 0
CSc1nnc(-c2sccc2-n2cccc2)o1 | 0 | 0 | 0 | 0 | 11
CCOC(=O)N1CCN(C(=O)c2c[nH]c3ccc(S(=O)(=O)N(C)c4ccc(F)cc4)cc3c2=O)CC1 | -4 | -1 | 0 | 0 | 1
COc1ccc(NC(=O)CN(C)S(=O)(=O)c2ccc3nc(C)sc3c2)cc1 | -1 | -1 | 0 | 0 | -25
O=C(Nc1ccccc1Oc1cccnc1)C1CCCN(C/C=C/c2ccc(F)cc2)C1 (stereo not given) | 1 | 5 | -1 | 1 | -30*
COc1cccc(CNC(=O)c2ccc(CS(=O)(=O)Cc3ccc(C)cc3)o2)c1 | -2 | 14 | 0 | -6 | -43*
CC(C(=O)Nc1ccc([N+](=O)[O-])cc1)N1CCN(C/C=C/c2ccccc2)CC1 (stereo not given) | -14 | 26 | 2 | 1 | -45*
COc1cc(Cn2ncc3c4sc(C)cc4n(C)c3c2=O)cc(OC)c1 | -3 | 13 | 0 | 4 | 0
Cc1cc(C)c(OCCCNC2CCCC2)c(Br)c1 | -4 | 24 | 1 | 7 | -1
CCc1ccc(/C=C2/Sc3ccccc3N(CC(=O)NCCCN3CCOCC3)C2=O)cc1 | -6 | 9 | 5 | 8 | -52*
COc1ccc(Nc2oc(COc3ccc(OC)cc3)nc2C#N)cc1 | -13 | 1 | 0 | -4 | -34*
O=C(Nc1cccc2ccccc12)/C(=C/c1cccc([N+](=O)[O-])c1)NC(=O)c1cccs1 | -4 | 1 | 0 | 34* | 7
CC(C)(C)OC(=O)N1CCC(c2c(C(=O)Nc3ccc4c(c3)OCCO4)cnn2-c2ccccc2)CC1 | -8 | 2 | 0 | 6 | -30*
S=C(NCCCc1ccccc1)NC1CCCCC1 | -5 | 32* | 2 | -3 | -1
CCOC(=O)CCCNC(=O)CN1C(=O)NC(c2ccccc2)(c2ccccc2)C1=O | 12 | 2 | 1 | -1 | 3
O=C(Nc1ccncc1)c1ccc(F)cc1 | -3 | 2 | 0 | -1 | -13
Cc1ccc(-n2nc3c(c2NC(=O)c2ccccc2Br)CS(=O)C3)cc1 (stereo not given) | -4 | 2 | 0 | 3 | -43*
SMILES | D1 PAM | D1 ag | TRHR agonist | TRHR PAM | D1 antag
COc1cccc(C(=O)N2CCN(Cc3ccccc3C(F)(F)F)CC2)c1 | -2 | 9 | 0 | 2 | -10
CC(NC(=O)c1ccc(Cl)cc1Cl)C(c1ccccc1)N1CCOCC1 (stereo not given) | 0 | 1 | -2 | -2 | -3
Cc1ccc(-c2cn3cccc(C)c3n2)cc1 | 3 | 2 | -2 | 3 | -4
CC(NCc1ccc(OCc2ccc(Cl)cc2)cc1)C(O)c1ccccc1 (stereo not given) | -5 | 38* | 1 | 5 | -5
CCOC(=O)COc1ccc(CC)cc1C(=O)c1ccn2nc(-c3ccc(Cl)cc3)cc2n1 | 0 | 2 | 0 | 10 | 7
Cc1ccc(Cn2nnc(C(=O)Nc3cccc(C)c3C)c2N)cc1 | -6 | 94* | 13 | -6 | -14
Cc1ccc(NC(=O)c2ccccc2OCC(=O)Nc2ccccc2F)cc1S(=O)(=O)N(C)C | -1 | 3 | 2 | 6 | -38*
COc1ccc(NC(=O)NC2CCCc3ccccc32)cc1OC (stereo not given) | -4 | 1 | 2 | 0 | -22
Cc1ccc(OCC(=O)Nc2c(C)nn(-c3ccccc3)c2C)c(Br)c1 | -4 | 15 | 0 | -3 | -37*
CCN(CCCNC(=O)c1cc2cc3cc(C)ccc3nc2s1)c1cccc(C)c1 | 3 | 1 | 0 | -1 | 2
COc1ccccc1N1CCN(c2ccc(N3C(=O)CCC3=O)cc2[N+](=O)[O-])CC1 | -6 | 14 | 1 | 0 | -44*
Cc1ccc2c(c1)c1c(c(=O)n(-c3ccccc3C)c(=O)n1CC(=O)NCCC1=CCCCC1)n2C | -1 | 0 | 0 | -4 | 2
COc1ccc(S(=O)(=O)NCCc2cn3ccsc3n2)cc1OC | -3 | 0 | 0 | 0 | 6
CC1CCc2c(sc(NC(=O)c3cc(-c4ccc(F)cc4)on3)c2C(N)=O)C1 (stereo not given) | 1 | 0 | 1 | 10 | -7
O=C(Cc1cccs1)Nc1c(C(=O)Nc2ccc(F)cc2)oc2ccccc12 | -3 | 26 | -2 | 0 | -17
CSc1ccc(C2c3c(oc4ccc(F)cc4c3=O)C(=O)N2c2ccc(C)cn2)cc1 (stereo not given) | 2 | 1 | 0 | -1 | 7
COc1ccccc1N1CCN(C(=O)c2oc3ccccc3c2N)CC1 | -4 | -1 | 0 | 0 | 2
Cc1nn(-c2ccc(N3CCCCC3)nn2)c(C)c1CCC(=O)NCc1ccc(Cl)cc1 | -3 | 6 | -1 | -2 | -15
O=C(Nc1ccc(O)cc1)C1CC=CCC1 (stereo not given) | -7 | 4 | 0 | 0 | -100*
c1ccc2c(C[C@@H]3CNCCN3CC3CCCCC3)cccc2c1 | 4 | 116* | -1 | 11 | 3

Bioassay records: PubChem BioAssay, National Center for Advancing Translational Sciences (NCATS)
